SW480 rereplic = inducers of DNA re-replication in SW480 colon cancer cells; Potency, µM (titrated, usually from 46.1 µM), hits mostly activators; SW480 DNA re-replication, Hoechst DNA content imaging, 48 h; actives 1.8% (n = 340,000); note: nearly all actives have a fitted effect of over 55% in size
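Cells (250 per well) received 23 nL compound or DMSO by pin tool and were kept 48 hr at 37 C, 5% CO2. Nuclei were then stained with Hoechst for 40 min and scanned for DNA content.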
KB-3-1 tox = kills parental KB-3-1 adenocarcinoma cells; actives 1.4% (n = 400,000); KB-3-1 viability, CellTiter-Glo ATP luminescence, 72 h; Potency, µM (titrated, usually from 46.1 µM), hits mostly cytotoxic; note: nearly all actives have a fitted effect of over 60% in size
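Screening of KB-3-1 cells (DMEM, 10% FBS, phenol-red free) ran from lowest to highest compound concentration; after 72 h at 37 °C viability was read luminescently and curves fitted.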
PINK1 expr mod = PINK1 expression modulation | actives 0.2% (n = 410,000) | PINK1 immunofluorescence, high-content cytometry, 24 h | AID 624263 | Potency, µM (doses to about 76.6 µM), most hits filed as activators; active = well fitted activation curve with a large enough effect; inconclusive = small, poorly fitted or top-dose-only effect; cell line not stated here; note: nearly all actives have a fitted effect of over 65% in size
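Measures PINK1 amount and localization on or inside mitochondria by immunofluorescence. Stable cells get compounds at 5 concentrations for 24 hours before fixation and staining; CCCP controls included.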
MCF10A rerep = induces DNA re-replication in MCF 10a normal breast cells; MCF 10A DNA re-replication, Hoechst nuclear intensity, 48 h; actives 2.9% (n = 350,000); Potency, µM (titrated, usually from 46.1 µM), usual class: activators; note: nearly all actives have a fitted effect of over 50% in size
KB-V1 cytotox = kills drug-selected multidrug resistant KB-V1 cells; Potency, µM (titrated, usually from 46.1 µM), actives largely listed as cytotoxic; KB-V1 MDR cells viability, CellTiter-Glo, 72 h; actives 3.4% (n = 400,000); note: nearly all actives have a fitted effect of over 60% in size
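In this primary screen, KB-V1 cells overexpressing P-gp are incubated with library compounds (lowest to highest concentration) for 72 h at 37 degrees C before a luminescent ATP viability read.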
PTAP TSG101 blk = blocks PTAP/TSG101 interaction to inhibit HIV-1 budding; Potency, µM (titrated, usually from 115 µM), most hits filed as inhibitors; AID 493005; 340,000 tested, under 10 active; Q99816; Fluorescence polarization, FITC-PTAP peptide / Tsg101 binding; active = well fitted inhibition curve with a large enough effect in the main read-out, with a control signal flat, not every such curve was filed as active; inconclusive = small, poorly fitted or top-dose-only effect, or effect the other way, or a change in a side signal; inactive = no such curve, though single readings can be large or run the other way
Target sequence (Q99816 whole entry, looked up): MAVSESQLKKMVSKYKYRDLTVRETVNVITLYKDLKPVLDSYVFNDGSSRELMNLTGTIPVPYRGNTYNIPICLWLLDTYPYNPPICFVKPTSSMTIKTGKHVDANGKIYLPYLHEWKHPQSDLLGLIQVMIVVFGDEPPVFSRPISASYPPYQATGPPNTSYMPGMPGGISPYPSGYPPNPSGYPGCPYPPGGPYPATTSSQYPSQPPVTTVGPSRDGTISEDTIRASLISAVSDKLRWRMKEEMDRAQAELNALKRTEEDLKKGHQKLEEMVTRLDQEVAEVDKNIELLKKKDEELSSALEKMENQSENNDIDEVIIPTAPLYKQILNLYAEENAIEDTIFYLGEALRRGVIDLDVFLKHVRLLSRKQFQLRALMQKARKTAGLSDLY
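Steps: Tsg101 binding domain dispensed (10 uM final), compounds pinned in DMSO, FITC-labeled PTAP-motif peptide added (50 nM final); after 20 min binding at room temperature, polarization measured.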
Hits are given with their value; – = inactive; ? = inconclusive; · = not tested or not shown; [ ] = another dose, or the depositor's remark. Shown are actives, neighbours in structure and some others; about 6.8% of the full set was active somewhere. Unless noted, calls come from the whole dose curve; as a rule, active = well fitted curve in the direction sought with a large enough effect; inconclusive = small, poorly fitted or top-dose-only effect, or another doubt; inactive = no such curve, though single readings can be large; an effect the other way counts as inactive or inconclusive.

SMILES	SW480 rereplic	KB-3-1 tox	PINK1 expr mod	MCF10A rerep	KB-V1 cytotox	PTAP TSG101 blk
COc1ccccc1CCNc1ncnc2sc(C(=O)N3CCCCC3)c(C)c12	·	·	–	·	·	·
O=C(Nc1cccnc1)c1cc(-c2cccnc2)nc2ccc(Br)cc12	–	–	–	–	–	–
C=CCn1c(=O)c2c(nc3n2CCN3c2cccc(Cl)c2C)n(C)c1=O	–	–	–	–	8.2µM	–
Cc1ccc(C)c(NC(=S)NC(NC(=O)OCc2ccccc2)C(Cl)(Cl)Cl)c1 (centres undefined)	?	–	–	?	15µM	–
CCOC(=O)c1c(C)oc2nc(C)nc(NCc3cccc(OC)c3)c12	·	–	–	·	–	·
COC(=O)C1CCN(Cc2ccc3c(c2)CN(C(=O)c2sc(C)nc2C)CCO3)CC1	·	·	–	·	·	·
CCCCN(C(=O)c1ccc(Cl)cc1)C1CC2CCC(C1)N2C (centres undefined)	–	–	–	–	–	–
Cc1ccc2c(CC(=O)Nc3ccc(S(=O)(=O)N4CCC(C)CC4)cc3)coc2c1	·	–	–	·	–	·
CC(=O)Nc1ccc(NC(=O)CCc2c(C)nc3c(c(C)nn3-c3ccc(C)cc3)c2C)cc1	·	·	–	·	·	·
COc1ccc(NC(=O)c2c(N)c(C(=O)c3ccc(OC)cc3)n3ccccc23)cc1	·	–	–	·	–	·
Cc1cc(Nc2cccc(O)c2)c2cccc(Br)c2n1	·	–	–	·	–	·
CCC(C(=O)Nc1cccc(C#N)c1)n1c(=O)c(-c2ccccc2NC(C)=O)nc2ccccc21 (centres undefined)	·	?	–	·	–	·
COc1cc(CNc2ccc(N3CCCC3)cc2)cc(Cl)c1OC	?	12µM	–	23µM	?	–
O=C(Nc1ccccc1)c1sc(N2CCOCC2)nc1-c1ccccc1	–	–	–	–	?	–
CC(C)Oc1ccc(C(=O)Nc2cc(S(=O)(=O)N3CCOCC3)ccc2N2CCOCC2)cc1	?	?	?	?	16.4µM	–
Cc1ccc(C(=O)Nc2ccccc2C(=O)NCc2ccccc2)cc1	–	–	–	–	4.61µM	–
Cc1cc(C(=O)C(=O)Nc2nncs2)c(C)n1-c1ccc(Cl)cc1	·	–	–	·	–	·
CN1CCN(c2ccc(-c3cc(NC=O)c4ncc(-c5ccc(F)cc5)n4c3)cc2)CC1	·	?	–	·	–	·
O=C1c2ccccc2C(=O)N1Cc1cnc(N2CCN(c3ccccc3)CC2)s1	18µM	?	–	?	?	–
CC(C)c1nnc(NC(=O)CCS(=O)(=O)c2ccccc2)s1	–	–	–	?	–	–
COC(=O)c1sc2ccccc2c1-n1cccc1C(=O)C(=O)Nc1ccc(Cl)cc1	–	?	–	–	12µM	–
CC(=O)c1c(O)c2ccccc2n(C)c1=O	–	–	–	–	–	–
Oc1ccccc1C=NCc1ccccc1	–	·	·	–	·	·
Clc1ccc(CN(CC2CCCO2)C(c2cccs2)c2nnnn2C2CCCC2)cc1 (centres undefined)	–	?	–	?	20.6µM	–
Cc1ccc(NC(=O)COc2ccc(/C=C3/SC(=Nc4ccccc4)N(Cc4cccnc4)C3=O)cc2)cc1	?	?	–	?	16.4µM	–
SMILES	SW480 rereplic	KB-3-1 tox	PINK1 expr mod	MCF10A rerep	KB-V1 cytotox	PTAP TSG101 blk
CCOc1ccc(Nc2nc3c(c(=O)[nH]2)CCCC3)cc1	?	–	–	–	18.4µM	–
CCOC(=O)c1cnc2c(OC)cccc2c1Nc1cccc(O)c1	·	?	–	·	13µM	·
COc1cc(/C=N/Nc2nc(Nc3ccc(C)cc3)nc(-n3nc(C)cc3C)n2)cc(OC)c1OC	13µM	–	–	?	?	–
O=C(NCCc1c[nH]c2ccccc12)C1CCC(Cn2c(=S)[nH]c3ccccc3c2=O)CC1 (centres undefined)	–	?	–	?	14.6µM	–
CCOC(=O)C1CCN(C(=O)CN2c3ccc(C(C)C)cc3-c3ccccc3S2(=O)=O)CC1	·	–	–	·	–	·
CCCn1c(=O)c2c(C(=O)OCC)cc(-c3ccco3)nc2n(CCC)c1=O	–	–	–	11.6µM	18.4µM	–
CCCCC(CC)C(=O)Oc1ccc(O)c(C(C)(C)C)c1 (centres undefined)	–	–	–	4.1µM	–	–
N=c1c(C(=O)NCc2ccco2)cc2c(=O)n3ccccc3nc2n1C1CCCC1	21µM	–	–	21µM	?	–
CCOc1cc(CN2CCC(CO)(Cc3cccc(C(F)(F)F)c3)CC2)ccc1OC	–[1.84 µM]	26µM	–	–	–	–
O=c1oc(-c2ccc(O)c(O)c2)cc2cccc(O)c12	16µM	–	–	7.3µM	–	–
CCOc1ccc(C(=O)Cc2cc(OC)c(OC)cc2[N+](=O)[O-])cc1	5.8µM	–	?	4.6µM	–	–
COc1cc(/C=C/c2ccnc3ccccc23)ccc1N(C)C	·	?	–	·	?	·
CCOC(=O)c1nnc2c(-c3ccc(Cl)cc3)c(C)nn2c1N	·	–	–	·	–	·
COc1cccc(NS(=O)(=O)CC23CCC(CC2=O)C3(C)C)c1 (centres undefined)	–	–	–	–	–	–
CCCCC(O)(c1ccc(F)cc1)C(CN1CCOCC1)c1ccc(Cl)cc1 (centres undefined)	?	?	?	7.31µM	8.2µM	–
CCOC(=O)N1CCN(C(=O)c2ccc(N(Cc3ccccc3)S(C)(=O)=O)cc2)CC1	–	–	–	–	16.4µM	–
Cc1ccccc1C1(CC(=O)N2CCCCC2c2cccnc2)CC(=O)N(C2CCCC2)C1=O (centres undefined)	·	·	–	·	·	·
COC(=O)c1ccc(Oc2cc(C)nc(-n3nc(C)cc3C)n2)cc1	0.82µM	1.3µM	–	2.1µM	1.8µM	–
NC(=O)c1ccccc1NC(=S)NC(=O)CCc1ccccc1	3.3µM	–	–	5.8µM	–	–
CC(=O)N(\C=C/C=C/C=C1\Sc2ccccc2C1=O)c1ccccc1	–	–	?	15µM	?	–
Cc1ccc(S/C=C\C(=O)c2ccccc2)cc1	?	–	13µM	4.1µM	?	–
COc1ccc(NC(=O)CN2C(=O)COc3ccc(S(=O)(=O)NC4CCCC4)cc32)cc1OC	·	–	–	·	?	·
OCCN1CCN(Cc2ccc3c(c2)CN(Cc2cccn2-c2ccccn2)CCO3)CC1	·	·	–	·	·	·
Cc1nn(-c2ccccc2)c2c1N(CC(=O)N1CCN(c3ccc(F)cc3)CC1)C(=O)CS2	·	–	–	·	–	·
Cc1cc(Oc2ccc3ccccc3c2)nc(SCC(=O)c2ccccc2)n1	?	18µM	–	?	16µM	–
